Reference: PubChem BioAssay (NCI)
About 83,000 compounds went through this panel and 20% of them were active in at least one assay; those are over-represented in the sample as a whole.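 Method: cells in 96-well plates; compound added at one concentration; 48 h incubation; percent growth measured; values under 10 scored active.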 A number with no mark means an inactive call. The source made the active and inactive calls.

Each molecule was assayed on NCI-H522 lung (assay: NCI-60 one-dose screen, 48 h (100 = growth as untreated, 0 = no growth, -100 = all killed)). Settings: 10 µM unless noted.

Row | SMILES | growth
1 | O=c1oc2c(cnc3ccccc32)cc1-c1cccc(Cl)c1 | 101%
2 | CCOC(=O)c1c(C)nc2c(c1N)C(=O)C(=O)N2Cc1ccc(OC)cc1 | 41.3%
3 | CCNC(=O)N1CCc2c(Br)c3c(c(OC)c2C1Cc1ccc(OC)cc1)OCO3 (centres undefined) | 25.5%
4 | COc1cc2c(c(OC)c1OC)CCC(c1cccc(C(=O)Nc3ccc(Br)cc3)c1)O2 (centres undefined) | 48.8%
5 | Cc1ccc(OCCOCCOCCOc2ccc(C)n(O)c2=S)c(=S)n1O | 22.5%
6 | C=CN(C(=O)N1CCN(c2cc3c(cc2F)c(=O)c(C(=O)O)cn3C2CC2)CC1)c1nc(-c2ccc(Cl)cc2)cs1 | 64.7%
7 | Cc1nc2ccccc2c(/C=C/c2ccc(F)cc2)c1C(=O)/C=C/c1ccccc1 | 5.78% (active)
8 | COc1cc(/C=C/C(=O)N2CCN(C(=O)c3cc(OC)c(OC)c(OC)c3)CC2)ccc1OCCCOc1cc2c(cc1OC)C(=O)N1CCC[C@H]1C=N2 | -54.5% (active)
9 | O=C(NC1CCC(Br)CC1)C1CCCC(S(=O)(=O)NC2CCCCC2)C1 (centres undefined) | -3.79% [25 µM] (active)
10 | COc1cc(/C=C/c2cn[nH]c2-c2ccc(C)cc2)cc(OC)c1OC | 23.1%
11 | COc1ccc(C/C(C)=C(\c2ccc(Cl)cc2)c2ccc(OCCN3CCCC3)cc2)cc1 | 90%
12 | CN(C)Cc1ccc(NC(=O)c2cncc(C#Cc3cnc(N)c4ncccc34)c2)cc1C(F)(F)F | 94.6%
13 | COC(=O)c1c(C)nc(C)c2c1C(=O)C=C(NCc1ccccc1)C2=O | 78.8%
14 | N#CSc1c[nH]c2ccc(/C=C/C(=O)/C=C(O)/C=C/c3ccc4[nH]cc(SC#N)c4c3)cc12 | -63.9% (active)
15 | Cc1ccc(-c2nc(SCC(=O)N3CCN(c4cc5c(cc4F)c(=O)c(C(=O)O)cn5C4CC4)CC3)nc(Cl)c2C#N)cc1 | 93.8%
16 | COC(=O)/C=C1/SC(=NCc2ccccc2)N(CCc2c[nH]c3ccccc23)C1=O | 77.1%
17 | C=C(C)[C@@H]1CC[C@]2(C(=O)N3CCN(C)CC3)CC[C@]3(C)[C@H](CC[C@@H]4[C@@](C)(CCC(=O)O)[C@H](C(=C)C)CC[C@]43C)[C@@H]12 | 73.5%

Row | SMILES | growth
18 | Nc1[nH]nc2nc(-c3ccccc3)n3c4ccccc4nc3c12 | 82.7%
19 | CN1CCOCCN(C)Cc2ccc3ccc(cc3c2)CN(C)CCOCCN(C)Cc2ccc3ccc(cc3c2)C1 | 110%
20 | COc1ccc(/C=N/Nc2c3ccccc3nc3ccccc23)cc1 | 90.7%
21 | C=C1C(=O)O[C@H]2[C@H]1CC/C(CNC(=O)Cc1c[nH]c3ccccc13)=C\CC[C@@]1(C)O[C@@H]21 | -79.4% (active)
22 | COc1ccc2c(c1)CC[C@@H]1[C@@H]2CC[C@]2(C)c3c(cc(C#N)c4c3sc3ccccc34)C[C@@H]12 | 96.5%
23 | O=C(c1c[nH]c2ccccc12)c1n[nH]c(=S)n1-c1ccc([N+](=O)[O-])cc1 | 84.7%
24 | Cc1c2cnccc2c(C)c2c1c1cc(CO)ccc1n2C | -72.6% (active)
25 | COc1cc(-c2nccc3[nH]c(-c4cccc5[nH]ccc45)nc23)cc(OC)c1OC | -15.7% (active)
26 | Clc1ccc(-c2nc(C(Cl)Cl)nc3cc(-c4ccccc4)nn23)cc1 | 22.6%
27 | CC1=Nc2cnc(Nc3ccc(N4CCCCC4)cc3)nc2Nc2ccccc21 | 40%
28 | CN(C)c1ccc([C@@H](C(=O)Nc2cccc([N+](=O)[O-])c2)N(C(=O)c2cc3ccccc3[nH]2)c2cccc([N+](=O)[O-])c2)cc1 | 92.3%
29 | O=C(CSc1nnnn1-c1ccccc1)Nc1ccc(Oc2ccccc2)cc1 | 79.3%
30 | COc1cc(/C=C/C(=O)c2cccc(-n3cc(-c4ccc(Cl)cc4)[nH]c3=O)c2)ccc1O | 23.4%
31 | Oc1c(CN2CCC(N3CCOCC3)CC2)cc(Cc2cc(CN3CCC(N4CCOCC4)CC3)c(O)c3ncccc23)c2cccnc12 | 15.4%
32 | c1ccc2cc(Cn3cc(CSc4nc5ccccc5s4)nn3)ccc2c1 | 86.9%
33 | CN(C)Cc1cc(C(C)(C)C)cc(Br)c1O | 103%
34 | C=C1C(=O)O[C@H]2[C@H]1CC/C(COC(=O)NCc1ccc(Cn3c(=O)sn(-c4ccc(I)cc4)c3=O)cc1)=C\CC[C@@]1(C)O[C@@H]21 | 2.14% (active)
